Assay results published in ChEMBL document CHEMBL3433997, “St. Jude Leishmania screening dataset” (2016).

Target: Hexose transporter 1 (Plasmodium falciparum) (UniProt O97467)
Assay: ST_JUDE_LEISH: Cytotoxicity at 2uM final concentration against transgenic Leishmania Mexicana promastigotes LmPfHT that are glucose transport deficient and complemented with the Plasmodium falciparum hexose transporter. Activity is measured by DNA content using SYBR green in vitro
Assay type: functional

| Structure (SMILES) | inhibition |
| --- | --- |
| COC(=O)Cn1c(C2CCN(CC3CCN(C(=O)/C=C/c4ccc(Cl)c(Cl)c4)CC3)CC2)nc2ccccc21 | 0.62% |
| CCOCCCn1c(=N)c(C(=O)NC(C)c2ccccc2)cc2c(=O)n3cccc(C)c3nc21 (stereo not given) | 6.01% |
| CCCCOC(=O)C1=C(C)NC2=C(C(=O)CC(c3ccc(OC)c(OC)c3)C2)C1c1ccc(O)cc1 (stereo not given) | 1.48% |
| CC(C)COc1ccc(Cl)cc1Cc1nc(-c2nc3ccc(CN4CCN(C)CC4)cc3[nH]2)co1 | 7.62% |
| O=C(NCCN1CCC(c2ccncc2)CC1)c1ccc(Nc2nccc(Nc3ccc(Oc4ccccc4)cc3)n2)cc1 | -0.94% |
| O=C(N[C@H]1CCN(Cc2ccc(OCCCN3CCCCC3)cc2)C1)c1ccc(Oc2ccccc2)cc1 | 19.9% |
| N#Cc1ccc(-c2ccc(OCC(O)CN3CCCN(C(=O)C(c4ccc5c(c4)OCO5)N4CCN(C/C=C/c5ccccc5)CC4)CC3)cc2)cc1 (stereo not given) | 2.9% |
| CN1CCC[C@@H](Oc2cc3c(cc2Br)CCN3C(=O)Nc2ccc(-c3ccncc3)c(Cl)c2)C1 | 2.77% |
| COc1cc(F)c2nccc([C@@H](O)CN3CCC(NC(=O)OCc4ccccc4)C(F)C3)c2c1 (stereo not given in full) | 16.3% |
| Clc1ccc2nc(-c3cccnc3)[nH]c2c1 | 8.47% |
| CCc1n[nH]c(C(=O)Nc2cccc(N3CCCC3)c2)c1C | 1.73% |
| O=C1c2ccc([N+](=O)[O-])cc2C(=O)N1c1ccc2[nH]ncc2c1 | 1.54% |
| Cn1nccc1C(=O)NCCNCc1ccc(-c2cccc(-c3nc4cc(F)ccc4[nH]3)c2)cc1 | -4.29% |
| O=C(c1ccc(OCCn2ccnc2)cc1)N1CCC(c2ccc(Br)cc2)C1 (stereo not given) | 3.01% |
| CN(C)CCNC(=O)N1CCCN(c2ncnc3cc(-c4ccc(Cl)cc4)sc23)CC1 | -1.89% |
| Cc1ccc(Nc2nc(-c3ccccn3)cs2)nc1 | 65.5% |
| COc1cccc(C(=O)Nc2ccc(Nc3nc(C)cc(N(C)C)n3)cc2)c1 | 9.13% |
| O=C(c1cc(C(=O)Nc2ccccc2F)c(=O)n(-c2ccccc2F)c1)c1cc(Cl)ccc1O | -0.63% |
| Cc1ccc(NC(=O)Nc2ccc(Cl)c(C(F)(F)F)c2)cc1-c1ccc(C(=O)NCCN2CCOCC2)cc1 | 5.32% |
| COc1cc2nc(NCCCOC(C)C)n3nc(-c4ccccc4)nc3c2cc1OC | 10.4% |

| Structure (SMILES) | inhibition |
| --- | --- |
| COCCNCc1cccc(-c2cccc(CNC3CCN(Cc4ccccc4)CC3)c2)c1 | 2.84% |
| CC(C)NCC(O)Cn1c2ccc(Br)cc2c2cc(Br)ccc21 (stereo not given) | 0.92% |
| CS(=O)(=O)Cc1ccc(Nc2nccc(N3CCCc4cc(NC(=O)Nc5cccc(C(F)(F)F)c5)ccc43)n2)cc1 | 15.9% |
| CO/N=C(\C)c1ccc2c(c1)CCN(CCC1CCC(NC(=O)c3cccc(-c4noc(C)n4)c3)CC1)CC2 (stereo not given) | -1.53% |
| CC(=O)c1cccc2cc(C(=O)NC3CCC(CCN4CCc5ccc(C#N)cc5C4)CC3)[nH]c12 (stereo not given) | 2% |
| O=C(/C=C/c1ccc(Cl)cc1Cl)NCCCCCN1CCC(c2c[nH]c3ccccc23)CC1 | 0.6% |
| O=C(NCc1ccc(Cl)c(Cl)c1)c1ccc(C2CCN(Cc3ccc4[nH]cnc4c3)CC2)cc1 | 1.42% |
| CCNc1cc(C(=O)N[C@@H](Cc2ccccc2)[C@H](O)CNCc2ccc3c(c2)OCCO3)cc(N2CCCCS2(=O)=O)c1 | 1.25% |
| O=C(Nc1ccc(F)cc1F)NC1CCN(c2ccnc3cc(Cl)ccc23)C1 (stereo not given) | 7.63% |
| COc1cc(Cc2cnc(N)nc2N)ccc1OCc1ccc(NC(C)=O)cc1 | 4.96% |
| CC(C)(C)c1cc(C(=O)N2CCN(c3ccc(C(F)(F)F)cn3)CC2)n(Cc2ccc(F)cc2)n1 | -3.19% |
| COc1ccc(-c2csc(N(CCCN(C)C)C(=O)c3cc4c(C)nn(-c5ccccc5)c4s3)n2)cc1 | -0.63% |
| CC1(C)CCCN(C(=O)c2cccc(-n3nc(-c4ccc(Cl)cc4)cc3N)c2)C1 | 1.98% |
| Nc1ncc(-c2ccc(F)c(Cl)c2)c(N)n1 | 4.76% |
| CCOC(=O)c1ccc(Nc2cc(Nc3ccc(C(=O)OCC)cc3)nc(C)n2)cc1 | 35.2% |
| Cc1ccc2ccccc2c1CCCON1C(=N)N=C(N)NC1(C)C | 3.93% |
| COc1cc2nc(N3CCC(CNC(=O)c4ccc(OC(F)(F)F)cc4)CC3)nc(N)c2cc1OC | 0.04% |
| COc1cc(OC)nc(C(Sc2ccc(NC(=O)c3cccs3)cc2)c2ccccc2)n1 (stereo not given) | 4.81% |
| Cc1ccc(-n2c(C)nc3c(Nc4ccc(-c5ccncc5)cc4)ncnc32)c(C)c1 | 95.1% |
| COc1cc2ncnc(Nc3ccc(OCc4ccccc4Br)c(OC)c3)c2cc1OC | 0.69% |

Target: Glucose transporter (Leishmania mexicana) (UniProt O61059)
Assay: ST_JUDE_LEISH: Cytotoxicity at 2uM final concentration against transgenic Leishmania Mexicana promastigotes LmGT2 that are glucose transport deficient and complemented with the L. Mexicana glucose transporter 2. Activity is measured by DNA content using SYBR green in vitro
Assay type: functional

| Structure (SMILES) | inhibition |
| --- | --- |
| COC(=O)Cn1c(C2CCN(CC3CCN(C(=O)/C=C/c4ccc(Cl)c(Cl)c4)CC3)CC2)nc2ccccc21 | 2.04% |
| CCOCCCn1c(=N)c(C(=O)NC(C)c2ccccc2)cc2c(=O)n3cccc(C)c3nc21 (stereo not given) | 3.81% |
| CCCCOC(=O)C1=C(C)NC2=C(C(=O)CC(c3ccc(OC)c(OC)c3)C2)C1c1ccc(O)cc1 (stereo not given) | 3.3% |
| CC(C)COc1ccc(Cl)cc1Cc1nc(-c2nc3ccc(CN4CCN(C)CC4)cc3[nH]2)co1 | 7.58% |
| O=C(NCCN1CCC(c2ccncc2)CC1)c1ccc(Nc2nccc(Nc3ccc(Oc4ccccc4)cc3)n2)cc1 | -1.34% |
| O=C(N[C@H]1CCN(Cc2ccc(OCCCN3CCCCC3)cc2)C1)c1ccc(Oc2ccccc2)cc1 | 13.7% |
| N#Cc1ccc(-c2ccc(OCC(O)CN3CCCN(C(=O)C(c4ccc5c(c4)OCO5)N4CCN(C/C=C/c5ccccc5)CC4)CC3)cc2)cc1 (stereo not given) | 2.95% |
| CN1CCC[C@@H](Oc2cc3c(cc2Br)CCN3C(=O)Nc2ccc(-c3ccncc3)c(Cl)c2)C1 | 0.42% |
| COc1cc(F)c2nccc([C@@H](O)CN3CCC(NC(=O)OCc4ccccc4)C(F)C3)c2c1 (stereo not given in full) | 3.75% |
| Clc1ccc2nc(-c3cccnc3)[nH]c2c1 | 6.56% |
| CCc1n[nH]c(C(=O)Nc2cccc(N3CCCC3)c2)c1C | -1.36% |
| O=C1c2ccc([N+](=O)[O-])cc2C(=O)N1c1ccc2[nH]ncc2c1 | 0.95% |
| Cn1nccc1C(=O)NCCNCc1ccc(-c2cccc(-c3nc4cc(F)ccc4[nH]3)c2)cc1 | -1.92% |
| O=C(c1ccc(OCCn2ccnc2)cc1)N1CCC(c2ccc(Br)cc2)C1 (stereo not given) | 0.49% |
| CN(C)CCNC(=O)N1CCCN(c2ncnc3cc(-c4ccc(Cl)cc4)sc23)CC1 | 0.1% |
| Cc1ccc(Nc2nc(-c3ccccn3)cs2)nc1 | 69.3% |
| COc1cccc(C(=O)Nc2ccc(Nc3nc(C)cc(N(C)C)n3)cc2)c1 | 7.09% |
| O=C(c1cc(C(=O)Nc2ccccc2F)c(=O)n(-c2ccccc2F)c1)c1cc(Cl)ccc1O | -2.18% |
| Cc1ccc(NC(=O)Nc2ccc(Cl)c(C(F)(F)F)c2)cc1-c1ccc(C(=O)NCCN2CCOCC2)cc1 | 5.24% |
| COc1cc2nc(NCCCOC(C)C)n3nc(-c4ccccc4)nc3c2cc1OC | 7.73% |

| Structure (SMILES) | inhibition |
| --- | --- |
| COCCNCc1cccc(-c2cccc(CNC3CCN(Cc4ccccc4)CC3)c2)c1 | 2.88% |
| CC(C)NCC(O)Cn1c2ccc(Br)cc2c2cc(Br)ccc21 (stereo not given) | 0.36% |
| CS(=O)(=O)Cc1ccc(Nc2nccc(N3CCCc4cc(NC(=O)Nc5cccc(C(F)(F)F)c5)ccc43)n2)cc1 | 2.08% |
| CO/N=C(\C)c1ccc2c(c1)CCN(CCC1CCC(NC(=O)c3cccc(-c4noc(C)n4)c3)CC1)CC2 (stereo not given) | 0.75% |
| CC(=O)c1cccc2cc(C(=O)NC3CCC(CCN4CCc5ccc(C#N)cc5C4)CC3)[nH]c12 (stereo not given) | -0.27% |
| O=C(/C=C/c1ccc(Cl)cc1Cl)NCCCCCN1CCC(c2c[nH]c3ccccc23)CC1 | 1.57% |
| O=C(NCc1ccc(Cl)c(Cl)c1)c1ccc(C2CCN(Cc3ccc4[nH]cnc4c3)CC2)cc1 | 0.28% |
| CCNc1cc(C(=O)N[C@@H](Cc2ccccc2)[C@H](O)CNCc2ccc3c(c2)OCCO3)cc(N2CCCCS2(=O)=O)c1 | 1.57% |
| O=C(Nc1ccc(F)cc1F)NC1CCN(c2ccnc3cc(Cl)ccc23)C1 (stereo not given) | 6.34% |
| COc1cc(Cc2cnc(N)nc2N)ccc1OCc1ccc(NC(C)=O)cc1 | 3.61% |
| CC(C)(C)c1cc(C(=O)N2CCN(c3ccc(C(F)(F)F)cn3)CC2)n(Cc2ccc(F)cc2)n1 | -1.88% |
| COc1ccc(-c2csc(N(CCCN(C)C)C(=O)c3cc4c(C)nn(-c5ccccc5)c4s3)n2)cc1 | 2.84% |
| CC1(C)CCCN(C(=O)c2cccc(-n3nc(-c4ccc(Cl)cc4)cc3N)c2)C1 | 2.07% |
| Nc1ncc(-c2ccc(F)c(Cl)c2)c(N)n1 | 1.32% |
| CCOC(=O)c1ccc(Nc2cc(Nc3ccc(C(=O)OCC)cc3)nc(C)n2)cc1 | 3.24% |
| Cc1ccc2ccccc2c1CCCON1C(=N)N=C(N)NC1(C)C | 2.74% |
| COc1cc2nc(N3CCC(CNC(=O)c4ccc(OC(F)(F)F)cc4)CC3)nc(N)c2cc1OC | 0.16% |
| COc1cc(OC)nc(C(Sc2ccc(NC(=O)c3cccs3)cc2)c2ccccc2)n1 (stereo not given) | 0.29% |
| Cc1ccc(-n2c(C)nc3c(Nc4ccc(-c5ccncc5)cc4)ncnc32)c(C)c1 | 81% |
| COc1cc2ncnc(Nc3ccc(OCc4ccccc4Br)c(OC)c3)c2cc1OC | -0.16% |
